MEKK2 WT-MEK5: modulators of MEK5 binding to wildtype MEKK2, primary screen, biochemical, multiplex bead flow cytometry, Alexa488-MEK5. binding response (% of control), % at 10 µM. actives 1.1% (n = 290,000). Alexa488-MEK5 binding to MEKK2 WT; actives lie on both sides. Mitogen-activated protein kinase kinase kinase 2 (Homo sapiens), Q9Y2U5; in the data active means binding response below about 67% or above about 130%
MEKK3 PB1 HTS: modulators of MEKK3-MEK5 PB1 binding, primary screen, biochemical, wildtype MEKK3, multiplex bead flow cytometry, Alexa488-MEK5; Mitogen-activated protein kinase kinase kinase 3 (Homo sapiens), Q99759; bead-based flow cytometry, Alexa488-MEK5 binding to MEKK3; actives lie on both sides; 0 = blocked by unlabeled MEK5, 100 = vehicle; binding response (% of control), % at 10 µM; actives 1.4% (n = 290,000); AID 1529, 2009;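 active means binding response more than 3 SD above or below the average of its plate-row segment, actives on both sides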;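 further: Alexa488 bead fluorescence after subtracting the streptavidin-only scavenger bead signal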
CHT block: inhibitors of human choline transporter CHT; CHT-expressing cells, membrane potential dye, choline response; hits give low values; B-score at 10 µM; actives 0.86% (n = 310,000);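 active means B-score over 3 SD under the library average, and starting fluorescence ratio not unusually high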;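 further: choline stimulus applied at its EC90 after an EC20 pre-addition; B-score computed on integrated fluorescence ratio after choline addition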
Target sequence (Q9GZV3 whole entry, looked up): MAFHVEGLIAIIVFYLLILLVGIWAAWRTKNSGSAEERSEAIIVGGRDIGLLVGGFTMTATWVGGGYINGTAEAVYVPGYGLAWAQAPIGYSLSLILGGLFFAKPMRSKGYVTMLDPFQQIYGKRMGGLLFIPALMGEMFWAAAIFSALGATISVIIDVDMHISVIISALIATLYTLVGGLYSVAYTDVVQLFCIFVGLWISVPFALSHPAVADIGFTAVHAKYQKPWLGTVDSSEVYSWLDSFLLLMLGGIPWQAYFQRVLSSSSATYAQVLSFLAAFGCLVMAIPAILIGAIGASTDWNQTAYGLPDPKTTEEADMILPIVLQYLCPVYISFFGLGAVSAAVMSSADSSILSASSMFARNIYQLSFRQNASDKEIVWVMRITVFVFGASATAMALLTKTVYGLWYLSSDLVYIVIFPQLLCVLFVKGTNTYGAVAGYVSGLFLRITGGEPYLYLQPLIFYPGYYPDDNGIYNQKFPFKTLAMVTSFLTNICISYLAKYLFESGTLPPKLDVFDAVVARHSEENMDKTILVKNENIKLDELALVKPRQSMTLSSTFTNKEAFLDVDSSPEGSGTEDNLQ
MEKK2 mut-MEK5: MEK5 binding signal on mutant MEKK2 PB1, primary screen, biochemical, multiplex bead flow cytometry, Alexa488-MEK5; Alexa488-MEK5 binding to MEKK2 mutant; percent response, % at 10 µM; actives 0.35% (n = 290,000); in the data active means percent response above about 24%, passing the limit was not always enough
CHT allo act: CHT positive allosteric modulators, primary screen, cell-based, membrane potential dye, choline EC20; High affinity choline transporter 1 (Homo sapiens), Q9GZV3; CHT-expressing cells; hits give high values; LV-AA mutant CHT in HEK293 cells; actives 0.49% (n = 310,000); B-score at 10 µM;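 active means initial fluorescence not abnormally high and integrated response B-score, plate-corrected, over 3 SD above library mean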
Mot1-301 SUMO: yeast Mot1-301 growth rescue at high temperature, primary screen, SUMOylation pathway inhibitor project, S. cerevisiae, ATP luminescence, 38.5C | S. cerevisiae Mot1-301 growth rescue; percent above DMSO median, 100 means doubled | AID 2716, 2010 | actives 1% (n = 320,000) | growth rescue, % at 18.8 µM;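 active means every valid replicate shows activation above 250% relative to neutral control wells; inactive means the rest, any valid replicate at or below 250%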;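 further: OY570 slx delta 5 strain wells were the positive control but not used for scaling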
MEKK2wt confirm: modulators of MEK5 binding to wildtype MEKK2, confirmation, biochemical, single concentration, multiplex bead flow cytometry | actives 2.4% (n = 5,900) | shares compounds with MEKK3 PB1 HTS | binding response (% of control), % at 10 µM | AID 1892, 2009 | Alexa488-MEK5 binding to MEKK2 WT; actives lie on both sides; in the data active means binding response below about 16% or above about 210%; inactive means in between
MEKK2mut-MEK5: mutant MEKK2 PB1-MEK5 binding signal retest – biochemical, single concentration, multiplex bead flow cytometry, confirmation; actives 2% (n = 5,900); Alexa488-MEK5 binding to MEKK2 mutant; AID 1893, 2009; percent response, % at 10 µM; shares compounds with MEKK3 PB1 HTS; in the data active means percent response mostly above about 71%, no sharp cut-off; inactive means mostly below about 38%;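 further: higher means compound restores mutant binding toward wildtype level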
MEKK3 confirm: MEKK3 wild-type PB1 binding to MEK5, inhibitors, confirmation, biochemical, bead multiplex flow cytometry, single concentration, wildtype | AID 1894, 2009 | actives 1.8% (n = 5,900) | shares compounds with MEKK3 PB1 HTS | Alexa488-MEK5 binding to MEKK3; hits give low values | binding response (% of control), % at 10 µM;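 active means binding response below 72% of control, or above a set upper limit, though filed actives all read lower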;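 further: 100% = DMSO only wells and 0% = binding blocked by excess unlabeled MEK5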
Starred values were filed as active, the others as inactive; i = inactive; nt = not tested or not shown; [ ] = remark or other dose. An excerpt weighted towards active compounds, which were near 4.1% of everything screened.

SMILES	MEKK2 WT-MEK5	MEKK3 PB1 HTS	CHT block	MEKK2 mut-MEK5	CHT allo act	Mot1-301 SUMO	MEKK2wt confirm	MEKK2mut-MEK5	MEKK3 confirm
COc1ccc(-c2csc3ncnc(N4CCN(c5ccc(OC)cc5)CC4)c23)cc1	101	102	i	-3	i	-28	nt	nt	nt
O=C1CCc2cc(NS(=O)(=O)c3cc(F)ccc3F)cc3c2N1CC3	nt	nt	i	nt	i	98	nt	nt	nt
C(=C\c1ccco1)/C1=NN(c2ccccc2)C(c2ccco2)C1 (stereo not drawn)	78	129*	i	2	i	24	98	-3	102
CN1CCCN(S(=O)(=O)c2cccc(C#N)c2)CC1	95	93	i	-9	i	21	nt	nt	nt
C/C(=N\N=C\c1ccc(N(C)C)cc1)c1cccc([N+](=O)[O-])c1	99	73*[inhibitor]	i	-1	i	-6	104	11	108
CSc1ccc2c(c1)C(N1CCN(C)CC1)Cc1ccccc1S2 (stereo not drawn)	150*	108	i	8	i	-7	162	49	108
CCCc1nc(SCC(=O)Nc2nnc(CC)s2)c2c(C)c(C)sc2n1	115	122*	i	9	i	293	99	3	100
CC(=O)Nc1ccc(C(=O)OCC(=O)Nc2c(F)cccc2F)cc1	102	104	i	0	i	7	nt	nt	nt
COc1cc(C)ccc1OCCOCCOc1ccc([N+](=O)[O-])cc1	105	134*	i	1	i	2	104	-3	99
Cc1cccc(NC2=NC3(CCCCC3)N=C(N)N2)c1	nt	nt	i	nt	i	-20	nt	nt	nt
O=C(Nc1cccnc1)c1cc(F)c(F)cc1Cl	1.0*[inhibitor]	1.0*[inhibitor]	i	-68	i	-1	109	3	96
COc1ccccc1OCC(=O)N1CCN(c2ccccc2OC)CC1	102	103	i	3	i	-13	nt	nt	nt
O=C(CC1C(=O)NCCN1CC1CCCCC1)NCCc1ccc(F)cc1 (stereo not drawn)	139*	112	i	-3	i	-19	138	57	108
C=CCN1c2ccccc2[C@]23C[C@@H](C(=O)OC)N(C(=O)c4ccco4)C2=NC(C(=O)OC)=C(C(=O)OC)[C@H]13	145*	128*	i	2	i	0	95	-9	97
O=C(O)CC/C(=N/NC(=O)CNC(=O)c1ccc2c(c1)OCCO2)c1ccccc1	96	98	i	-6	i	7	nt	nt	nt
COCc1nnc(NC(=O)CCc2ccccc2)s1	2.0*[inhibitor]	2.0*[inhibitor]	i	-18	i	29	101	-4	100
COC(=O)c1c(C)oc(C)c1S(=O)(=O)Nc1ccccc1	130	132*	i	24	i	8	98	-2	102
Cc1ccc2[nH]c(=O)c(C3=NN(C(=O)CCC(=O)O)C(c4cccs4)C3)c(-c3ccccc3)c2c1 (stereo not drawn)	102	133*	i	0	i	2	88	-4	102
CC(=O)OCC(=O)C1=CCC2C3CCC4=CC(=O)C=CC4(C)C3(F)C(OC(C)=O)CC12C (stereo not drawn)	37*[inhibitor]	62*[inhibitor]	i	-2	i	-12	103	0	102
COc1cc2nc(=S)n3[nH]c(CCn4c(C)nc5ccccc54)nc3c2cc1OC	106	104	i	6	i	398	nt	nt	nt
CS(=O)(=O)Nc1cccc(C(=O)OCCCOc2ccc(F)cc2)c1	31*[inhibitor]	64*[inhibitor]	i	-8	i	21	99	-3	103
CCC(C)Nc1c([N+](=O)[O-])cc(C)cc1[N+](=O)[O-] (stereo not drawn)	nt	nt	i	nt	i	21	nt	nt	nt
Cc1nc2ccccc2nc1N1CCCCC1	101	98	nt	4	nt	nt	nt	nt	nt
COc1ccc(OC)c2sc(N(CCN(C)C)C(=O)c3ccc4ccccc4c3)nc12	134	105	i	11	i	-15	nt	nt	nt
CCOC(=O)c1sc(SC)c2c1CCC/C2=N/OC	118	131*	i	30	i	2	99	0	102
SMILES	MEKK2 WT-MEK5	MEKK3 PB1 HTS	CHT block	MEKK2 mut-MEK5	CHT allo act	Mot1-301 SUMO	MEKK2wt confirm	MEKK2mut-MEK5	MEKK3 confirm
O=C(NC1CCCC1)c1ncn[nH]1	109	106	i	0	i	-14	nt	nt	nt
Cc1ccc(S(=O)(=O)/N=C(/c2ccc(F)cc2)N(C)C)cc1	95	96	nt	-7	nt	-15	nt	nt	nt
CC(Nc1nc(N2CCCCC2)nc2ccccc12)c1ccccc1 (stereo not drawn)	210*	108	i	34	i	46	140	18	109
COC(=O)c1c(NC(=S)NN2CCN(C)CC2)sc2c1CCC(C)C2 (stereo not drawn)	163*	112	i	26	i	172	143	13	106
S=C(NCCN1CCOCC1)Nc1ccc(Br)cc1	104	145*	i	0	i	9	99	-7	100
Cc1ccc(C(C(=O)NC2CCCC2)N(C(=O)CNC(=O)c2cccs2)c2cccnc2)o1 (stereo not drawn)	106	71*[inhibitor]	i	4	i	-17	102	2	104
COc1ccc(-c2nc(-c3cccc(C)c3)nc(N3CCN(C)CC3)c2C#N)cc1	144	107	i	32*	i	0	149	38	108
